In all, about 310,000 compounds went through this assay and about 1,200 (0.39%) were called active. A selection follows. Entries with a potency or affinity are not part of this list. Values without a mark were called inactive. The rule behind the calls is not given here.
These compounds were tested against Large T antigen (Simian virus 40) (UniProt P03070) (assay: TAg ATPase/helicase activity blockers – biochemical (AID 1903)). Settings: SV40 large T antigen ATPase/helicase inhibition assay; at 20 µM; active compounds read high.
Chain of Large T antigen (Simian virus 40) (P03070 whole entry, looked up): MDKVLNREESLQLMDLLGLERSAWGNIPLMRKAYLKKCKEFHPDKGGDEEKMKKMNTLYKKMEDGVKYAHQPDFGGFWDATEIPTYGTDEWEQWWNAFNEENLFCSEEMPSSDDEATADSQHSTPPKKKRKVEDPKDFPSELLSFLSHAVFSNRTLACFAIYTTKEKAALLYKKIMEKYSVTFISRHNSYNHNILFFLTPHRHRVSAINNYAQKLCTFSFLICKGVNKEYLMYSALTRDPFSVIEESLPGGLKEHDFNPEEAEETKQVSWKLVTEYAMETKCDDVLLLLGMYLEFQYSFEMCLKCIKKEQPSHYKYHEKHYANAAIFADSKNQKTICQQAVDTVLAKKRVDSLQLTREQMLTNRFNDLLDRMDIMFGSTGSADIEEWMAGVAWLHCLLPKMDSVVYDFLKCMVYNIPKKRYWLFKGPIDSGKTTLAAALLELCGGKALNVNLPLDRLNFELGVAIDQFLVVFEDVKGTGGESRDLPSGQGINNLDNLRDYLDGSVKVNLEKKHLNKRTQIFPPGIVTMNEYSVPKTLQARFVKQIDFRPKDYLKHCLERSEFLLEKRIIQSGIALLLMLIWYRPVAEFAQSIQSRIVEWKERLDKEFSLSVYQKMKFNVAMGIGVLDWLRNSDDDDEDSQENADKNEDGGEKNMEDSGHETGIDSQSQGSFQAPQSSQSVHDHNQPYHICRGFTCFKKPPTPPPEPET

Structure (SMILES) | inhibition [%]
COCCn1c(SCC(=O)N2CC(C)OC(C)C2)nc2c([nH]c3ccccc32)c1=O (stereo not given) | -1.92
COc1ccc(OC)c(/C=N/NC(=O)CCc2c(C)n[nH]c2C)c1 | 5.18
COc1ccc(OC)c(/C=N/NC(=O)C(=O)N/N=C/c2cc(OC)ccc2OC)c1 | -5.1
O=C(CCc1ccc(O)c(O)c1)N/N=C/c1ccc2c(c1)OCO2 | 32.3
CN1CCN(CCC(=O)N/N=C/c2cc3c(cc2[N+](=O)[O-])OCO3)CC1 | 4.45
CCN(CC)S(=O)(=O)c1cccc(NC(=O)COC(=O)CCc2nc3ccccc3s2)c1 | 11.8
Cc1snc(S(=O)(=O)/C(C#N)=N/Nc2ccc(C(F)(F)F)cc2)c1C#N | 6.46
Cc1ccc(C)c(C(=O)CSc2nnc(C)s2)c1 | -0.65
CC1CCCCN1C(=O)CSc1nc(N)nc(N)n1 (stereo not given) | 3.86
COc1ccc(NC(=O)c2ccccc2NC(=O)COc2ccccc2)cc1 | 12.1
COC(=O)c1ccc(OC)c(NS(=O)(=O)c2ccc(-n3cnnn3)cc2)c1 | 2.42
Cn1nc(-c2ccccc2)nc1-c1ccccc1 | 11.2
O=c1nc(-c2ccccc2)n(-c2ccccc2)[nH]1 | -3.35
COc1cc(C(=O)NCC(=O)N/N=C/c2ccccn2)cc(OC)c1OC | 10.4
CCc1c(C(=O)NNC(=S)Nc2ccc(S(=O)(=O)Nc3ncccn3)cc2)csc1C | 15.1
Cc1n[nH]c(C)c1S(=O)(=O)N1CCC(C(=O)Nc2cccc(F)c2)CC1 | 4.04
O=C(NCCc1ccccc1)C1CCN(S(=O)(=O)N2CCCC2)CC1 | 7.04
O=C(Nc1ccc(F)cc1)c1ccccc1F | 12.9
COc1ccccc1NC(=O)c1ccc(NC(=O)c2ccco2)cc1 | 9.63
O=C(Nc1ccc(NC(=O)c2ccco2)cc1)c1ccco1 | 3.69

Structure (SMILES) | inhibition [%]
CCC(=O)Nc1ccc(NC(=O)c2ccco2)cc1 | 2.13
COc1cccc(OC)c1C(=O)Nc1ccc(NC(=O)c2ccco2)cc1 | 2.08
CC(=O)Nc1ccc(NC(=O)c2ccccc2F)cc1 | 2.47
Cc1ccc(NC(=O)CCNC(=O)c2ccco2)cc1 | 1
CCN(CC)S(=O)(=O)c1ccc(NC(=O)CCNC(=O)c2ccco2)cc1 | 7.03
Cc1cccc(C)c1OCC(=O)NNC(=O)c1ccoc1C | 2.67
CN(C)CCCN(C(=O)c1ccc2ccccc2c1)c1nc2cc3c(cc2s1)OCO3 | 3.84
CCOC(=O)n1c(=O)n(C)c2ccc(Br)cc21 | 4.58
C(=C\c1ccccc1)/C=N/Nc1nncc(-c2ccccc2)n1 | 8.88
Cc1ccc(CN2CCN(C3CCC3)CC2CCO)cc1 (stereo not given) | 9.81
COc1cc(C2Oc3cc(C4Oc5cc(O)cc(O)c5C(=O)C4O)ccc3OC2CO)ccc1O (stereo not given) | 22.1
COc1cc([C@H]2Oc3cc([C@H]4Oc5cc(O)cc(O)c5C(=O)[C@@H]4O)ccc3O[C@@H]2CO)ccc1O | 22.1
CCc1nnc(SCc2ccc(C(=O)OC)o2)n1N | 15
CN1/C(=C/C=N/NC(=O)c2ccc([N+](=O)[O-])cc2)C(C)(C)c2ccccc21 | 4.27
CN1/C(=C\C=N\NC(=O)c2cccnc2)C(C)(C)c2ccccc21 | 33.6
Cc1ccccc1N1CC(=O)N(c2ccccc2C)CC1=O | 0.89
Cn1c2ccccc2c(=O)c2ccc(F)cc21 | 0.83
COc1cccc(C(=O)NC2CC3CCCC(C2)N3CC(=O)Nc2ccccc2C(F)(F)F)c1 (stereo not given) | -1.46
COc1cccc(C(=O)NC2CC3CCCC(C2)N3CC(=O)Nc2ccccc2)c1 (stereo not given) | 34
O=C(CN1C2CCCC1CC(NC(=O)c1ccccc1)C2)Nc1ccccc1 (stereo not given) | -14.7

Structure (SMILES) | inhibition [%]
O=C(CN1C2CCCC1CC(NC(=O)c1ccccc1)C2)NC1CC1 (stereo not given) | 6.22
COc1cc(OC)c(C(=O)NC23CC4CC(CC(C4)C2)C3)cc1OC | 3.9
COC(=O)c1ccc(/C=N/OCC(=O)NCCc2ccc(OC)c(OC)c2)cc1 | 2.45
Cn1c(-c2ccccc2)c[n+]2c1-c1ccccc1C2 | 6.66
Cc1cccc(N2CCN(C3=NC(=O)C(=C4CCCCC4)S3)CC2)c1 | 7.31
CCOc1ccc(NS(=O)(=O)c2ccc(N)cc2)cc1 | 2.32
O=C(O)c1cccc2c1C(=O)c1ccccc1C2=O | 2.63
Nc1c(C(=O)O)ccc2c1C(=O)c1ccccc1C2=O | 6.68
CC(C)Oc1ccc(S(=O)(=O)N2CCOCC2)cc1NC(=O)C1CCC1 | 4.96
Cc1nn(-c2ccccc2)c(N)c1Sc1ccc([N+](=O)[O-])cc1 | -2.9
COc1c(/C=N/Nc2ccc([N+](=O)[O-])cc2[N+](=O)[O-])c(C)nn1-c1ccccc1 | -4.36
C=CCn1cc(CN2CCC(C(=O)Nc3cccc(-c4cccc(F)c4)c3)CC2)c(C)n1 | 9.97
CCN1C(=O)CC(N2CCN(c3ccc(OC)cc3)CC2)C1=O (stereo not given) | 27.7
CCN1C(=O)CC(N2CCC(Nc3ccc(F)cc3)CC2)C1=O (stereo not given) | 0.22
O=C(OCc1cn(Cc2ccccc2)nn1)c1ccccc1 | 7.89
COc1ccc2nc(NC(=O)/C=C/c3ccc4c(c3)OCO4)sc2c1 | 5.17
Cc1ccc(S(=O)(=O)N(C(=O)c2ccncc2)c2ccc(OC(=O)c3ccncc3)cc2)c(C)c1 | 23.4
O=C(Oc1ccc(N(C(=O)c2ccncc2)S(=O)(=O)c2ccc(F)cc2)cc1)c1ccncc1 | 32
C=CCN(c1ccccc1Cl)S(=O)(=O)c1cccc(C(=O)NCCc2ccc(OC)cc2)c1 | 5.14
COc1ccccc1CNCC(O)Cn1c2ccccc2c2ccccc21 (stereo not given) | 16

Source: PubChem BioAssay AID1903 (Southern Research Specialized Biocontainment Screening …, 2009)
